Data from PubChem BioAssay AID504332 (National Center for Advancing Translational Sciences (NCATS), 2011).
In all, about 350,000 compounds went through this assay and about 31,000 (8.9%) were called active. Another 15% or so got no clear call; they are omitted. The call rests on the fitted dose curve; in most records, active means well fitted inhibition curve with a large enough effect; inconclusive means small, poorly fitted or top-dose-only effect; inactive means no such curve, though single readings can be large or run the other way. What follows is part of a selection rich in actives, with near analogues and random picks from the rest. A call without a number means that no potency is given here.
Further: nearly all actives have a fitted effect of over 75% in size.
Potency means the concentration at half of the fitted maximal effect.

The molecules below were run against Histone-lysine N-methyltransferase EHMT2 (Homo sapiens) (UniProt Q96KQ7) (assay: qHTS Assay for Inhibitors of Histone Lysine Methyltransferase G9a). Conditions: G9a H3K9 monomethylation, AlphaScreen, 2 h; series mostly up to 59 µM.
Histone-lysine N-methyltransferase EHMT2 (Homo sapiens), sequence (Q96KQ7 913-1193 limits assumed): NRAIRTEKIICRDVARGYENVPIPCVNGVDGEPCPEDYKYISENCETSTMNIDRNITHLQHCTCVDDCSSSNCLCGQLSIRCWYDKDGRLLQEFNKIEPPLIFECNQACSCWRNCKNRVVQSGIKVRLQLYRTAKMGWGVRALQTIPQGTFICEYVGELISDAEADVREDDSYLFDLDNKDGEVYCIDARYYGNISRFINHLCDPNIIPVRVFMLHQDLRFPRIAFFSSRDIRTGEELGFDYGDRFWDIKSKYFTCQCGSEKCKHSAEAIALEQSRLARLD
Summary of the method: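 Using a bead-based AlphaScreen, monomethylated H3K9 product from 2 h room-temperature reactions (G9a 20 nM, peptide 500 nM, SAM 20 uM) was detected with 0.5 ug/mL rabbit anti-H3K9me1 antibody.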
In the case of `Cn1c(=O)c2c(n3c4ccccc4nc13)NC(=O)CC2c1cccc(Cl)c1` (stereo unspecified), the Potency is reported as “inactive”. In the case of `C=CCSc1nc2c(c(=O)[nH]c(=O)n2C)n1Cc1ccccc1`, the Potency is reported as “inactive”. With `CCC1S/C(=N/N=C/c2ccco2)NC1=O` (stereo unspecified) the Potency was “inactive”. For `CCOC(=O)c1[nH]c2ccccc2c1N=C(C)N(CC)CC`, the Potency was “inactive”. For `C=CCc1cccc2cc(C(=O)OCC)c(=O)oc12`, the activity, negative = inhibition was 19.5% [at 102 µM] (inactive). For `O=[N+]([O-])c1ccc(O)c(/C=N/Nc2ccccc2[N+](=O)[O-])c1`, the Potency was 20 µM (active). With `CCN(CC)S(=O)(=O)c1nnc(NC(=O)COc2ccccc2Cl)s1` the Potency was 2.82 µM (active). For `Cc1cc(C)c(C)c(S(=O)(=O)N2CCN(C(=O)c3ccc4c(=O)n5c(nc4c3)CCC5)CC2)c1C`, the activity, negative = inhibition was -30.4% [at 0.501 µM] (inactive). In the case of `O=C(NCCS(=O)(=O)N1CCN(c2ccc(F)cc2)CC1)c1ccccc1Br`, the Potency is reported as “inactive”. With `COC(=O)[C@H](Cc1ccccc1)NC(=O)N1CC(C)OC(C)C1` (stereo partly specified) the Potency was “inactive”. With `CCC1OC(c2ccc([N+](=O)[O-])cc2)=Nc2ccccc21` (stereo unspecified) the Potency was 44.7 µM (active). For `COc1ccc(OCCC(=O)c2ccc(OC)cc2)cc1`, the Potency was “inactive”. `CN(Cc1cccc2ncccc12)C(=O)CC1C(=O)NCCN1Cc1ccc(F)cc1` (stereo unspecified) was tested, and the Potency was 44.7 µM (active). For `COc1ccc(CCNC(=O)c2ccc(CSCc3ccc(C)cc3)o2)cc1OC`, the Potency was “inactive”. With `CCOC(=O)c1c(C)[nH]c2c1-c1ccccc1C(=O)C2=O` the Potency was “inactive”. With `OCCN1CCN(c2nnc(-c3ccccc3)c3ccccc23)CC1` the Potency was “inactive”. For `CCOC(=O)CNC(=O)CSc1nnc(COc2ccc(Cl)cc2)n1CC`, the Potency was 20 µM (active). For `CCOC(=O)C1CCCN(C(=O)c2ccc3c(c2)sc2nc(-c4ccc(CC)cc4)cn23)C1` (stereo unspecified), the Potency was “inactive”. `Cc1ccc(CS(=O)(=O)CCC(=O)NCc2ccc(F)cc2)cc1` was tested, and the activity, negative = inhibition was 0.73% [at 102 µM] (inactive). In the case of `CC1=C(C(=O)OCC2CCCCC2)C(c2c(F)cccc2Cl)CC(=O)N1` (stereo unspecified), the Potency is reported as “inactive”. For `COc1ccc(-n2nnc(-c3nsc(NC(=O)c4ccc(C)c(C)c4)n3)c2C)cc1Cl`, the Potency was “inactive”. In the case of `CC(C)(C)OC(=O)N1CCC(c2c(C(=O)Nc3ccc4c(c3)OCO4)cnn2-c2ccccc2)CC1`, the Potency is reported as “inactive”. With `Cn1c2ccccc2c2cc(/C=C(\NC(=O)c3ccccc3)C(=O)NCC(=O)O)ccc21` the Potency was 50.1 µM (active). In the case of `CCN(CC)c1ccc2oc(=O)c(C)nc2c1`, the Potency is reported as 11.2 µM (active). For `CN1C2CCC1CC(NC(=O)c1ccc([N+](=O)[O-])cc1)C2` (stereo unspecified), the Potency was “inactive”. `COc1ccc(NC(=O)c2cc3cc(C)ccc3n2C)cc1` was tested, and the Potency was “inactive”. `COc1ccc(-c2nc(CN3CCN(c4ncccn4)CC3)c(C)o2)cc1C` was tested, and the Potency was “inactive”. In the case of `O=C(O)c1c(CNCc2cccc(F)c2)c2ccccc2n1Cc1ccccc1`, the Potency is reported as “inactive”. `Cc1cc2[nH]ncc2cc1NC(=S)NC(=O)c1ccccc1` was tested, and the Potency was “inactive”. `CCCCN(CC)C(=O)c1c[nH]c2ccc(S(=O)(=O)Nc3cccc(OC)c3)cc2c1=O` was tested, and the Potency was “inactive”. For `O=C(/C=C/Nc1ccc(S(=O)(=O)Nc2cnc3ccccc3n2)cc1)c1cccnc1`, the Potency was 70.8 µM (active).
